± gives the standard deviation.
tested on: MILI (PIWIL2) piRISC loaded with L1MC piRNA (26 nt); assay: pre-steady-state target cleavage rate (min^-1); guide: L1MC piRNA 5'p-UAACUAAAUACUAUGCAAGCUGUAGG; MIWI and MILI are mouse PIWI proteins and EfPiwi is from a freshwater sponge; tags in brackets are library labels; higher = faster piRNA-guided slicing of the target; conditions: auxiliary factor: 500 nM mouse GTSF1
Outline: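 Active affinity-purified piRISC carrying one synthetic guide (1 nM) was mixed with a transcribed, DNA-blocked target RNA library […] in HEPES–potassium acetate buffer at 33 °C for 0–8 or 0–960 min, with or without 500 nM GTSF1 partner protein. Uncleaved targets were then sequenced and normalised to depth and to weakly complementary targets. Three trials were pooled, and k3 was capped at 0.0001 min^-1. A burst-and-steady-state fit was applied to obtain the pre-steady-state cleavage rate.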
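Also: 1 nM active piRISC with 0.1 nM target library at 33 °C single turnover.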

Row | Sequence | pre-steady-state target cleavage rate
1 | UCCUGGUACAGCUUGCAUUGUAUUUACAAA | 0.0165 ± 0.0077
2 | UCCUGGAUCAGCUUGCAUAGUAUAAUGAAA | 0.0691 ± 0.022
3 | UCCUGGUACAGCUUGCAAUGUAUUUAGUAA | 0.0576 ± 0.013
4 | UCCUGGUACAGCUUGCAUAGUUUUUACUUA | 0.0154 ± 0.008
5 | UCCUCCUACAGCUUCCAUAGUAUUUACUUA | 0.0137 ± 0.0064
6 | UCCUGGAUGUCCUAGCUUAGUAUUUAGUUA | 0.0102 ± 0.0041
7 | UCCUGGAUGUCCAUGCAUAGUAAUUAGUUA | 0.0249 ± 0.0072
8 | UCCUCCUACAGCUUGCAUACUAUUUACUUA | 0.0688 ± 0.016
9 | UCCUGGAUGUGCUUGCUUAGUAUUAAGUUA | 0.0615 ± 0.017
10 | UCCUGGAUGAGCUUGCAUAGUAUUUACUUA | 0.0753 ± 0.019
11 | UCCUGGAUGUCCUUGCAUAGUUAUUAGUUA | 0.00901 ± 0.004
12 | UCCUGGAACUGCUUGCAUAGUAUUUUCAAA | 0.0118 ± 0.0046
13 | UCCUCCUACAGCUUGCAUAGAUUUUUCAAA | 0.0441 ± 0.013
14 | UCCUGGUACAGCUUGCAUAGAAUUUUGUUA | 0.0466 ± 0.016
15 | UCCUGGAUGUCCUUGCAUAGUAUUUCGUUA | 0.0489 ± 0.017
16 | UCCUGGAACAGCUUGCAUAGUAUUUAGUCUA | 0.055 ± 0.015
17 | UCCUGGAUGUGCUUGCAUACUAAUUAGUUA | 0.00944 ± 0.0038

Row | Sequence | pre-steady-state target cleavage rate
18 | UCCUGGAUGUCGAACCAUAGUAUUUAGUUUA | 0.00592 ± 0.0031
19 | UCCUGGAUGUCGUUCAUAGUAUUUAGUUA | 0.013 ± 0.0035
20 | UCCUGGAUGAGCUACCAUAGUAUUUAGUAA | 0.1 ± 0.018
21 | UCCUGCUACAGCUUGCAUAGUAUAUACUUA | 0.0361 ± 0.011
22 | UCCUGGAACAGCUUGCAUAGAAUAUAGUUA | 0.0426 ± 0.011
23 | UCCUCCUACAGCUUGCAUUCUAUUUACAAA | 0.0257 ± 0.0099
24 | UCCUGGAUGUGCUUGCAUAGUAUUUGUUA | 0.0295 ± 0.011
25 | UCCUGGAUGUCCUUGCAUAGAAUAUAGUUA | 0.00487 ± 0.0038
26 | UCCUGGUAGUCCUUGCAUAGUAUUUAGAAA | 0.0521 ± 0.017
27 | UCCUGGAUCAGCUUGCAUAGUAUAAUCAAA | 0.0782 ± 0.019
28 | UCCUGGAUGAGCAAGCAUAGUAUUUACAAA | 0.0174 ± 0.0067
29 | UCCUGGAUGUCCUAGCAUACUAUUUAGUUA | 0.0115 ± 0.0063
30 | UCCUGGAUGUCGAAGCUUAGUAUUUAGUUA | 0.00685 ± 0.0029
31 | UCCUGGAACAGCAUGCAUAGAAUUUAGUUA | 0.0767 ± 0.018
32 | UCCUGCUACACGUUGCAUAGUAUUUACAAA | 0.0287 ± 0.01
33 | UCCUGCUACAGCUUGCUUAGUAUUUACUUA | 0.11 ± 0.015
